Pf growth 96h: Primary qHTS for delayed death inhibitors of the malarial parasite plastid, 96 hour incubation | P. falciparum luciferase reporter growth, 96 h | Potency, µM (doses to about 28.7 µM), for inactives: at the top dose activity change, negative = inhibition, usual class: inhibitors | actives 6.9% (n = 320,000); also: potency is read from the fitted curve at half-maximal effect; % is scaled to controls: 0 for no effect and ±100 for the full control effect
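Compounds incubated with erythrocytes infected by luciferase-expressing P. falciparum (2% hematocrit, 0.05% parasitemia final) for 96 hours, 37 C in 5% CO2. Growth inhibition scored as decreased luciferase luminescence.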
LmPK inhibitor: qHTS Assay for Inhibitors of Leishmania Mexicana Pyruvate Kinase (LmPK); actives 0.37% (n = 290,000); purified LmPK, Kinase-Glo ATP luminescence, 1 h; AID 1721, 2009; Potency, µM (doses to about 57.5 µM), without a hit: at the highest dose activity change, negative = inhibition, hits mostly inhibitors; Q27686; also: potency is read from the fitted curve at half-maximal effect; % is scaled to controls: 0 for no effect and ±100 for the full control effect
Target sequence (Q27686 whole entry, looked up): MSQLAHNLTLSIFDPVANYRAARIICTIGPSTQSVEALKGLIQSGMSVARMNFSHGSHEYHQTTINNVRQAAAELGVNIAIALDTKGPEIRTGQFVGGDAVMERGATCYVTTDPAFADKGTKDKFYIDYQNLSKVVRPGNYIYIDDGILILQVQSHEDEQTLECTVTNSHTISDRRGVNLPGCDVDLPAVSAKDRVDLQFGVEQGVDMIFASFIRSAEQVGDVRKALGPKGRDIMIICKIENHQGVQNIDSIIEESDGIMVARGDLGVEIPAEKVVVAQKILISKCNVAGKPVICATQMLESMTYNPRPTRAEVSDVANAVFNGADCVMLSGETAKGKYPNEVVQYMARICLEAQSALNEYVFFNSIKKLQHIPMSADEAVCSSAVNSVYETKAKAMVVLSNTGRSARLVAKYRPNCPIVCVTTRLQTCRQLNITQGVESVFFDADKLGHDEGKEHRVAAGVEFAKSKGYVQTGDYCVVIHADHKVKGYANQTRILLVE
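qHTS format; LmPK 0.1 nM; substrates PEP 0.5 mM and ADP 0.1 mM. One-hour room-temperature incubation, then coupled luciferase luminescence; 0.5 nM enzyme wells mark activation.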
Pf growth 48h: Primary qHTS for delayed death inhibitors of the malarial parasite plastid, 48 hour incubation; P. falciparum luciferase growth in erythrocytes, 48 h; Potency, µM (top dose mostly 28.7 µM), for inactives: at the top dose activity change, negative = inhibition, actives largely listed as inhibitors; actives 5.9% (n = 310,000); AID 504832, 2011; also: potency is read from the fitted curve at half-maximal effect; % is scaled to controls: 0 for no effect and ±100 for the full control effect
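Luminescence readout; reporter = integrated firefly luciferase in P. falciparum. RBC culture at 2% hematocrit, 0.1% parasitemia final, 37 C/5% CO2; decreased signal taken as growth inhibition.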
Shiga toxin inh: A qHTS for Small Molecule Inhibitors of Shiga Toxin; Vero cells, Shiga toxin protein synthesis inhibition reporter; inhibition, % at 38.7 µM; actives 9.2% (n = 290,000); AID 2315, 2010; in the data active = inhibition mostly above about 28%, no sharp cut-off; inactive = mostly below about 43%; also: 0% is about no effect
CHX counter: Cycloheximide Counterscreen for Small Molecule Inhibitors of Shiga Toxin | cell reporter, cycloheximide protein synthesis inhibition counterscreen | max response, % | actives 12% (n = 300,000); in the data active = max response mostly above about 13%, no sharp cut-off; inactive = mostly below about 14%; also: read at 38.3 µM for the half of the compounds with a filed dose; 0% is about no effect
* hit, by the source's call; ? = inconclusive; . = no result shown. Only some compounds are listed: those with a hit (about 22% of all), similar ones and a draw of the others. Unless noted, calls follow the shape of the dose curve; as a rule, active = well fitted inhibition curve with a large enough effect; inconclusive = small, poorly fitted or top-dose-only effect, or another doubt; inactive = no such curve, though single readings can be large or run the other way.

SMILES	Pf growth 96h	LmPK inhibitor	Pf growth 48h	Shiga toxin inh	CHX counter
Sc1oc(-c2ccccc2)cc1C=Nc1ccccc1	?	-11%	.	86	30*
O=C(Cn1cnc2ccccc2c1=O)c1cccs1	-21%	-1%	.	-8	-3
CCN(CC(=O)Nc1ccc(NC(C)=O)cc1)C(=O)c1cccc(S(=O)(=O)N2CCCC2)c1	18%	.	6%	.	.
CCC(=O)Nc1cccc(C(=O)/C=C/c2cccs2)c1	?	-3%	?	85*	37*
Cc1ccc(OCc2cc(C(=O)NCC3COCCO3)no2)cc1C (centres undefined)	10µM*	0%	-6%	42*	41*
O=c1c(C=NCc2ccccc2)c(NCc2ccccc2)nc2ccccn12	76%	-2%	48%	80*	7
COc1ccc(C(=O)OCC(=O)NC2CCCCCC2)c(OC)c1	-1%	.	46%	.	.
O=c1cc2c(nn1Cc1ccc(F)cc1)-c1ccccc1CC2	?	7%	-13%	16	-3
CCOc1ccc(/C=N/NC(=O)c2ccccc2NC(=O)c2ccc(OC)cc2)cc1	21%	-13%	111%	45*	60*
CCCc1ccc(-c2cc(C(=O)Nc3ccc([N+](=O)[O-])cn3)c3ccccc3n2)cc1	?	-1%	-95%	17*	21*
CN1CCN(C(=O)CCN2C(=O)/C(=C\c3ccc(Cl)cc3Cl)SC2=S)CC1	3.3µM*	5%	10µM*	3	20
O=C(NCc1cccs1)C1CCN(c2ccc(S(=O)(=O)N3CCOCC3)cc2Cl)CC1	?	-1%	4.7µM*	-10	-1
O=C1NC(=Nc2ccccc2)S/C1=C\c1ccccc1	0%	-7%	-21%	.	19*
CC1Nc2ncnc(N3CCc4ccccc4C3)c2N(Cc2ccc(Br)cc2)C1=O (centres undefined)	6.6µM*	.	2.1µM*	.	.
N#C/C(=C\c1cccnc1)c1nc2ccccc2[nH]1	?	-4%	?	57*	36*
Cc1ccc(N2C(=N)/C(=C3/Nc4ccccc4S3)C(c3ccccc3)C2=O)cc1 (centres undefined)	?	4%	-1%	62*	44*
O=C1/C(=C\c2ccc(O)c(O)c2)N=C2CCCCCN12	18%	-5%	-1%	106*	17*
Nc1ccccc1N=Cc1c(O)n(CCC2=CCCCC2)c(=O)[nH]c1=O	?	6%	238%	180*	62*
CC(=O)c1ccc(N(C)C)cc1	-18%	-2%	.	-13	0
COc1ccc2cc(C(=O)C3CCCN(C(=O)c4cc(=O)n(C)c(=O)n4C)C3)ccc2c1 (centres undefined)	0%	3%	?	-9	-2
C=C(C)c1cccc(C(C)(C)NC(=O)N2CCC(C)CC2)c1	-8%	-3%	.	-2	-4
Cn1cnnc1SCC(=O)NNC(=O)c1ccc(Cl)cc1	-9%	0%	11%	-15	-3
Cc1c(/C(O)=C2/C(=O)C(=O)N(CCN3CCOCC3)C2c2ccccn2)cnn1-c1ccccc1 (centres undefined)	?	-2%	110%	50*	28*
COc1cccc(NC(=O)CSc2nn3c(=O)c(C)nnc3s2)c1	9.3µM*	-1%	?	-9	-3
COc1ccccc1N1CCN(C(=O)c2cccc(C(=O)N3CCN(c4ccccc4OC)CC3)c2)CC1	9%	0%	?	-8	-1
SMILES	Pf growth 96h	LmPK inhibitor	Pf growth 48h	Shiga toxin inh	CHX counter
C1OCOCO1	-10%	.	-8%	.	.
COC(=O)c1cccn(CC(=O)c2ccc(Cl)cc2)c1=O	4%	4%	-4%	13	11
COc1ccccc1NS(=O)(=O)c1cccc(C(=O)N/N=C(\C)c2ccc(-n3ccnc3)cc2)c1	13µM*	-2%	.	-25	-3
COCC(=O)N1CCC(Oc2ccc(C(=O)N3CCSCC3)cc2)CC1	34%	-11%	18%	-20	10
COc1ccc(-n2nc(C(=O)N3CCC(N4CCCCC4)CC3)c3c4ccccc4n(C)c3c2=O)cc1	?	2%	?	-3	-2
O=C(NCCc1csc(-c2cccnc2)n1)c1ccco1	-6%	-1%	.	-20	2
CC(C)[C@H](NC(=O)c1ccco1)C(=O)NC12CC3CC(CC(C3)C1)C2	0%	-2%	-2%	-10	-3
CCc1ccc(NC(=O)CCc2ccc(C)o2)cc1	-19%	4%	22%	.	37*
CCCOc1ccc(Cc2nc(N)nc(N)n2)cc1	.	6%	-7%	9	-2
CC(=O)N1CC=CC1(CC(C)C)C(=O)NCCN1CCOCC1 (centres undefined)	24%	-5%	34%	55*	34*
O=S(=O)(c1ccccc1)N1CCN(S(=O)(=O)c2ccc3c(c2)OCCO3)CC1	.	.	.	-10	-3
CCN1CCN(c2c(S(=O)(=O)c3ccc(C)c(C)c3)cnc3ccc(F)cc23)CC1	2.3µM*	0%	?	-2	-1
CCN(CC)c1ccc(/C=N/NC(=O)c2ccoc2C)cc1	453%	14µM*	210%	45*	25*
Nc1ncnc2c1cnn2C1CCCCC1	?	2%	73%	4	3
O=C(c1cc(-c2ccc(O)cc2)on1)N1CCN(c2ccc(F)cc2)CC1	45%	-1%	-14%	5	7
CCn1ncc([C@@H]2C[C@H]3CN(Cc4cccc(Cl)c4)C(=O)[C@]34CCCN24)c1C	22%	2%	?	-6	0
CC1=C(C(=O)Nc2ccc(C)cn2)C(c2cnn(C)c2)C2=C(CCCC2=O)N1 (centres undefined)	-4%	-1%	25%	14	-2
CCCCC(=O)N1C/C=C\C(c2ccc(OC)cc2)N(Cc2ccc(F)cc2)C(=O)C1C (centres undefined)	.	.	.	33	22
CC(C)C(=O)n1nc(-c2cccnc2)nc1NCc1cccs1	-30%	3%	8%	18	16
COc1ccc(NC(=S)NC(NC(=O)C(C)C)C(Cl)(Cl)Cl)c([N+](=O)[O-])c1 (centres undefined)	50%	3%	2.6µM*	-3	5
O=C(NC(=O)c1ccccc1)Nc1cccc(S(=O)(=O)N2CCCCC2)c1	?	0%	30%	-3	-1
CCOC(=O)C1CCN(C(=O)c2c(C)oc3c2C(=O)c2ccccc2C3=O)CC1	0.29µM*	-1%	0.41µM*	15	4
Cc1ccc(C2CC(=O)C=C(Nc3ccc(Cl)cc3)C2)cc1 (centres undefined)	32%	-2%	15µM*	-15	-2
Cn1c(NC(=O)CCc2ccccc2)cc(=O)n(C)c1=O	70%	-1%	.	70*	43*
COc1ccccc1OCCn1cc(C(=O)c2ccco2)c2ccccc21	?	6%	12µM*	35	18
